Several values for one entry are separate records, joined by “and”; a condition that tells them apart may be missing. Identical values can stand only once. Inconclusive results are not listed. A structure can be active in one record and inactive in another. Activity calls are given as the source filed them. Unless noted, calls come from the whole dose curve; as a rule, active = well fitted curve in the direction sought with a large enough effect in the repeat runs; inconclusive = weak or mixed curves; inactive = no such curve, though single readings can be large; an effect the other way counts as inactive or inconclusive.

Assay [1] is described as follows: Human pregnane X receptor (PXR) small molecule agonists, qHTS cell viability counter screen (AID 1346977). Note: nearly all actives have a fitted effect of over 50% in size. Note: potency is the fitted concentration of half-maximal effect. The essentials:
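Cytotoxicity counter screen run in the same wells as the PXR luciferase assay, using PXR-Luc HepG2 cells in charcoal-stripped serum medium. Viability: CellTiter-Fluor fluorescence after 24hr compound treatment.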
For orientation: qHTS replaces the single test concentration by a dilution series.

Assay [2] is described as follows: Caspase-3/7 induction in HepG2 cells by small molecules, qHTS assay (AID 1346978). Note: nearly all actives have a fitted effect of over 15% in size. Note: potency is the fitted concentration of half-maximal effect. The essentials: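 Wild-type HepG2 cells (2,000/well) were settled 5 h at 37 C, 5% CO2, then exposed to compounds in DMSO for 17 h. Caspase-3/7 activity was read by luminescence 30 min after adding Caspase-Glo 3/7 reagent at room temperature.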
Assay [3] can be described thus: Caspase-3/7 induction in CHO-K1 cells by small molecules, qHTS cell viability counter screen (AID 1346979). Note: nearly all actives have a fitted effect of over 35% in size. Note: potency is the fitted concentration of half-maximal effect. Summed up:
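Cytotoxicity counter screen run in parallel with the caspase-3/7 assay: CHO-K1 cells, 16hr compound treatment at 37C, then CellTiter-Fluor for 1hr before fluorescence reading.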

The nature of assay [4]: Caspase-3/7 induction in CHO-K1 cells by small molecules, qHTS assay (AID 1346980). Note: nearly all actives have a fitted effect of over 15% in size. Note: potency is the fitted concentration of half-maximal effect. The essentials:
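Wild-type cells were seeded at 1,500 per well and settled 5 hr at 37 C, 5% CO2, then exposed to DMSO-dissolved compounds for 17 hr. Caspase-Glo 3/7 reagent was added, and luminescence was read after 30min at room temperature.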

Assay [5] is described as follows: Caspase-3/7 induction in HepG2 cells by small molecules, qHTS cell viability counter screen (AID 1346981). Note: series mostly up to about 92 µM; nearly all actives have a fitted effect of over 30% in size. Summed up:
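Fluorescence read-out of live-cell protease activity (CellTiter-Fluor) after 1 hr with reagent. This was measured in the same wells as the caspase-3/7 luminescence, on HepG2 cells exposed to DMSO-dissolved compounds for 16 hr at 37 C.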

The target in assay [6] is Nuclear receptor subfamily 1 group I member 2 (Homo sapiens) (UniProt O75469). In words: Human pregnane X receptor (PXR) small molecule agonists, qHTS assay (AID 1346982). Note: nearly all actives have a fitted effect of over 35% in size. Note: potency is the fitted concentration of half-maximal effect. Summed up: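 HepG2 PXR-Luc reporter line, 5% charcoal-stripped FBS; 5 hr pre-incubation, compound (DMSO) 24 hr at 37 C/5% CO2; ONE-Glo 30 min RT; luminescence read-out.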
The target of assay [7] is Acetylcholinesterase (Homo sapiens) (UniProt P22303). Description: Acetylcholinesterase (AChE) small molecule antagonists: colormetric cell-based qHTS assay (AID 1347395; calls by dose curve; note: nearly all actives have a fitted effect of over 30% in size; note: potency is the fitted concentration of half-maximal effect). Summed up:
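Cells (SH-SY5Y, 2,000 per well) are seeded and left overnight at 37 C. Compound is added for 30 min, then DTNB and acetylthiocholine for a further 90 min at 37 C before absorbance-based thiocholine detection.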

Assay [8] shares this target. Description: Acetylcholinesterase (AChE) small molecule antagonists: enzyme-based qHTS assay (AID 1347397; calls by dose curve; note: nearly all actives have a fitted effect of over 55% in size). The note with it: Potency: AChE enzyme activity inhibition; outcome: AChE enzyme activity inhibition. The essentials:
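Tox21 library chemicals are tested in qHTS format against recombinant human AChE. The enzyme, dispensed at 50 mU/mL, sits with compound for 30 min at room temperature. A DTNB–acetylthiocholine cocktail follows, and colour is read after 10 min.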

Assay [9] has the same target. Description: Acetylcholinesterase (AChE) small molecule antagonists: fluorescence cell-based qHTS assay (AID 1347398; calls by dose curve; note: nearly all actives have a fitted effect of over 50% in size). The settings on record: Potency: AChE activity; outcome: AChE activity. Summed up: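 Cellular AChE inhibition: SH-SY5Y cells treated with test chemical for 30 min at 37 C, then acetylthiocholine hydrolysis followed over 40 min at room temperature via thiocholine-reactive Thiolite Green fluorescence (490/520 nm).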

The target is the same in assay [10]. Description: Acetylcholinesterase (AChE) small molecule antagonists: enzyme-based qHTS assay with human liver microsomes (AID 1347399; calls by dose curve; note: nearly all actives have a fitted effect of over 60% in size). The settings on record: Potency: qHTS inhibition; outcome: qHTS inhibition. The essentials: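 Recombinant human AChE (50 mU/mL in the enzyme mix) and human liver microsomes (0.25 mg/mL final) were preincubated with compound and NADPH (0.25 mg/mL final) for 30 min at 37 C. Acetylthiocholine/DTNB was then added; thiocholine was read colorimetrically after 10 min at room temperature.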

The target of assay [11] is Cytochrome P450 2D6 (Homo sapiens) (UniProt P10635). In words: Cytochrome P450 Family 2 Subfamily D Member 6 (CYP2D6) small molecule antagonists: luciferase reporter qHTS assay (AID 1671196). Note: nearly all actives have a fitted effect of over 50% in size. Note: potency is the fitted concentration of half-maximal effect. The essentials: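 Luminogenic proluciferin substrate, CYP2D6 enzyme; 10 min RT preincubation with compound, NADPH regeneration system added, 1 h RT. Stop/detection reagent, 20 min RT, luminescence read (RLU). Signal proportional to CYP activity.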
For orientation: In a reporter assay the amount or activity of a reporter protein is the signal.

Assay [12] addresses Cytochrome P450 2C19 (Homo sapiens) (UniProt P33261). In words: Cytochrome P450 Family 2 Subfamily C Member 19 (CYP2C19) small molecule antagonists: luciferase reporter qHTS assay (AID 1671197). Note: nearly all actives have a fitted effect of over 65% in size. Note: potency is the fitted concentration of half-maximal effect. The essentials: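 First, compounds are pinned into enzyme-substrate mix and held 10 min at room temperature. Second, NADPH regeneration solution is added and plates incubate 1 h at 37C. Third, detection reagent is added and luminescence read after 20 min.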

The target in assay [13] is Cytochrome P450 2C9 (Homo sapiens) (UniProt P11712). In words: Cytochrome P450 Family 2 Subfamily C Member 9 (CYP2C9) small molecule antagonists: luciferase reporter qHTS assay (AID 1671198). Note: nearly all actives have a fitted effect of over 50% in size. Note: potency is the fitted concentration of half-maximal effect. The essentials:
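CYP2C9 activity was measured with a P450-Glo proluciferin substrate. Enzyme–substrate mix was held with compound for 10 min at room temperature, then NADPH regeneration solution was added for 1 h at 37C. Luciferin product was read as luminescence.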

Assay [14] has as its target Cytochrome P450 1A2 (Homo sapiens) (UniProt P05177). In words: Cytochrome P450 Family 1 Subfamily A Member 2 (CYP1A2) small molecule antagonists: luciferase reporter qHTS assay (AID 1671199). Note: nearly all actives have a fitted effect of over 50% in size. Note: potency is the fitted concentration of half-maximal effect. The essentials:
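Luminescence readout (relative luminescence units) after luciferin detection reagent, 20 min RT. Preceded by 1 h room-temperature CYP1A2 reaction with NADPH regeneration solution following 10 min compound preincubation with enzyme and proluciferin substrate. Furafylline positive control.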

The target of assay [15] is Voltage-gated inwardly rectifying potassium channel KCNH2 (Homo sapiens) (UniProt Q12809). Description: Human Ether-a-go-go-Related Gene (hERG) channel small molecule antagonists: fluorescence cell-based qHTS assay (AID 1671200). The essentials: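 Fluorescence at 540 nm emission (480 nm excitation) was recorded kinetically for 2 min at 1-second intervals once the thallium-containing stimulus reached cells previously loaded with FluxOR II dye.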
(The hERG channel carries a current that helps repolarise heart muscle cells.)

The target of assay [16] is Cytochrome P450 3A4 (Homo sapiens) (UniProt P08684). In words: Cytochrome P450 Family 3 Subfamily A Member 4 (CYP3A4) small molecule antagonists: luciferase reporter qHTS assay (AID 1671201). Note: nearly all actives have a fitted effect of over 50% in size. Note: potency is the fitted concentration of half-maximal effect. Summed up: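 qHTS, 1536-well. CYP3A4 + proluciferin substrate, cpd 10 min RT → NADPH regen 1 h RT → detection reagent 20 min → luminescence (RLU). Ketoconazole positive control.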

Assay [17] has as its target Nuclear receptor subfamily 1 group I member 2 (Rattus norvegicus) (UniProt Q9R1A7). In words: Rat pregnane X receptor (rPXR) activation by small molecules, qHTS assay (AID 1346983). Note: nearly all actives have a fitted effect of over 20% in size. The note with it: rPXR luciferase reporter cells, One-Glo luminescence, 24 h; stronger effect = higher value. The essentials: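 Cell-based rPXR luciferase reporter assay, 2,000 cells per well, rested 5hr at 37 C before compound addition in DMSO, then 24 hr at 37 C. One-Glo reagent was added and luminescence read after 30 min at room temperature.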

Assay [18] deals with Nuclear receptor subfamily 1 group I member 2 (Homo sapiens) (UniProt O75469). Description: CYP3A4 induction through human pregnane X receptor (PXR) by small molecules, qHTS assay (AID 1346984). Note: nearly all actives have a fitted effect of over 40% in size. Summed up:
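HepG2-derived DPX-2 line carrying PXR plus a CYP3A4-promoter luciferase reporter; cells plated 5 hr, compound-exposed 24 hr at 37C. CYP3A4 activity probed with 3uM (final) Luciferin-IPA for 3hr, then luciferase read after One-Glo.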

The target is the same in assay [19]. In words: Human pregnane X receptor (PXR) activation by small molecules, qHTS assay (AID 1346985). Note: nearly all actives have a fitted effect of over 40% in size. The essentials: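 DPX-2 cells (HepG2 co-transfected with a PXR response element and a CYP3A4-promoter luciferase construct) were seeded at 2,000 per well, rested 5 hr at 37C, then exposed to DMSO-dissolved compounds for 24 hr. Activation was read as luciferase luminescence.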
% is set by controls: 0 for no effect and ±100 for the full control effect.

Chain of Cytochrome P450 2C19 (Homo sapiens) (P33261 whole entry, looked up): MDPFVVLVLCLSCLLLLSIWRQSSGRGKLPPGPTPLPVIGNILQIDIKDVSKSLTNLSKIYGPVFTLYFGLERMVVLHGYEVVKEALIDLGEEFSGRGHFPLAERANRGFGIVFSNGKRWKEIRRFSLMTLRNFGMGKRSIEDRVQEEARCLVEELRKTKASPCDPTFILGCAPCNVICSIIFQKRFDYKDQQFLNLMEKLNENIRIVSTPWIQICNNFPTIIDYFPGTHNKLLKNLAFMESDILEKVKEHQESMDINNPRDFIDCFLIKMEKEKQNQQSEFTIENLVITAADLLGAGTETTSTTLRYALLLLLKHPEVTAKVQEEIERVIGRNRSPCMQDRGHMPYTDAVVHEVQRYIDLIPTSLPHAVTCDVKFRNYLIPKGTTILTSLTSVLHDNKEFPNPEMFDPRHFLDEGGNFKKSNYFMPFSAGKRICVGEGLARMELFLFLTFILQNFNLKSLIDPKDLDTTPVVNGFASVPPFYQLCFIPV
Chain of Acetylcholinesterase (Homo sapiens) (P22303 whole entry, looked up): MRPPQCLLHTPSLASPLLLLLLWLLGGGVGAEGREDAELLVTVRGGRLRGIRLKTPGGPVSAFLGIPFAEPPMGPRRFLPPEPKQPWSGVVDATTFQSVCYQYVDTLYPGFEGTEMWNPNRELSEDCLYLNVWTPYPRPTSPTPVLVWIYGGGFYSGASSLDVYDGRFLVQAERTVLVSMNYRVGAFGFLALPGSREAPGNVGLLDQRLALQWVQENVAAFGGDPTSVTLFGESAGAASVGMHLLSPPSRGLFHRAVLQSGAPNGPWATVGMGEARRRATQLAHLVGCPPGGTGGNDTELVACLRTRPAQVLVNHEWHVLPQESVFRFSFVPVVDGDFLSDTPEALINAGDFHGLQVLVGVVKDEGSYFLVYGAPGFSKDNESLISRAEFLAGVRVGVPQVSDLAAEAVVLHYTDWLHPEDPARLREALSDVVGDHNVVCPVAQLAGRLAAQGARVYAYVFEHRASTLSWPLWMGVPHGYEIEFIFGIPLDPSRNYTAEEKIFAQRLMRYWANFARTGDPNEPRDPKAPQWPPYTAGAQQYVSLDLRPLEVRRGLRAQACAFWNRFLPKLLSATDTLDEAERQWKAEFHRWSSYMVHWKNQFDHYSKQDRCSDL
Chain of Nuclear receptor subfamily 1 group I member 2 (Rattus norvegicus) (Q9R1A7 whole entry, looked up): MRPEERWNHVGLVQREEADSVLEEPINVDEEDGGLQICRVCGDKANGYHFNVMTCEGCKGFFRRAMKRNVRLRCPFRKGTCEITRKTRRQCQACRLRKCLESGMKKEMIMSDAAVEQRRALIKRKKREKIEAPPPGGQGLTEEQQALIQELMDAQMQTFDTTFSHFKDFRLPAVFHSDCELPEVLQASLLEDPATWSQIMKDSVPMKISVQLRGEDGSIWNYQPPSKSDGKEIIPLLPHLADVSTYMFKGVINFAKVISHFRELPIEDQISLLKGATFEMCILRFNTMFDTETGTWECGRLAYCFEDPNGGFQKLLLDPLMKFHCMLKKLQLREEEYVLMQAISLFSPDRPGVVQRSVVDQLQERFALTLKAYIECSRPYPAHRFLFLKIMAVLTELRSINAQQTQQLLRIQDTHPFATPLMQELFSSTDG
Chain of Cytochrome P450 2D6 (Homo sapiens) (P10635 whole entry, looked up): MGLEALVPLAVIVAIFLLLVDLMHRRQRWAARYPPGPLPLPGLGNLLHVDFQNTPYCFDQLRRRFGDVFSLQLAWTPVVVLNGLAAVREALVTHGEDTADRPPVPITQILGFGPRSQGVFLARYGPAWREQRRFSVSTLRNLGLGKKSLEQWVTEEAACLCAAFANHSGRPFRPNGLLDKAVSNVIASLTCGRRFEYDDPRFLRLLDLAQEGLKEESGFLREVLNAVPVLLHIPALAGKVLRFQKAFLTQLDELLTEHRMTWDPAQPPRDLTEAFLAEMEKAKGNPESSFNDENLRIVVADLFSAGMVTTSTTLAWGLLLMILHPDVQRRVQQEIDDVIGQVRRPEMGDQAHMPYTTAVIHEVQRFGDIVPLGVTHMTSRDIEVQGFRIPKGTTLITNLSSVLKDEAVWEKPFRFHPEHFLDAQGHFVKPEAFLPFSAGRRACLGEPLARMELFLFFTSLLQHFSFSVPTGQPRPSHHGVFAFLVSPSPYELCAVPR
Chain of Nuclear receptor subfamily 1 group I member 2 (Homo sapiens) (O75469 whole entry, looked up): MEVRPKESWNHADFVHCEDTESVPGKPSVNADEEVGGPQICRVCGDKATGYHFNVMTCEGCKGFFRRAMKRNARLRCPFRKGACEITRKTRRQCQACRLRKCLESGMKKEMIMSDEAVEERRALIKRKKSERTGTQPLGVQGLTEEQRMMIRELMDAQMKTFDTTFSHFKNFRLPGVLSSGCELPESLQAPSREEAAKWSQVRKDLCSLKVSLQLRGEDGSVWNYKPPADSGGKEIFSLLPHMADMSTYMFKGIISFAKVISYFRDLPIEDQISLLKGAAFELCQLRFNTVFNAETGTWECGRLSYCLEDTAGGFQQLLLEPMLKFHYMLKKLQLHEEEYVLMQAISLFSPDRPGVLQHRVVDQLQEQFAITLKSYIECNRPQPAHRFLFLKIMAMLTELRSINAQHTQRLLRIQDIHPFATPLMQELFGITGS
Chain of Cytochrome P450 3A4 (Homo sapiens) (P08684 whole entry, looked up): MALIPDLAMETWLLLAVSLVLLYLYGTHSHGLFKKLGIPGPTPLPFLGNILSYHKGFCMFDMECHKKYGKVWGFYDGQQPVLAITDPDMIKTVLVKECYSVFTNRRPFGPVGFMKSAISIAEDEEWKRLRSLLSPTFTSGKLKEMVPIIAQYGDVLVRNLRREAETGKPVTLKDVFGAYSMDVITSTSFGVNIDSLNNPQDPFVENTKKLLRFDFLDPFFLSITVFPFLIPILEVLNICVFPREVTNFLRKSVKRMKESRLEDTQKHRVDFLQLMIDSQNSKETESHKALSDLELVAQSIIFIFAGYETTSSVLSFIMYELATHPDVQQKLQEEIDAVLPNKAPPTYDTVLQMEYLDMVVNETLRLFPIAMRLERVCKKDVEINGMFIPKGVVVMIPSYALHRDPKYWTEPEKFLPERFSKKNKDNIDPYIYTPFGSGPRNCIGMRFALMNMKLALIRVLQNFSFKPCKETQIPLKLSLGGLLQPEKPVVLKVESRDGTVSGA
Chain of Cytochrome P450 2C9 (Homo sapiens) (P11712 whole entry, looked up): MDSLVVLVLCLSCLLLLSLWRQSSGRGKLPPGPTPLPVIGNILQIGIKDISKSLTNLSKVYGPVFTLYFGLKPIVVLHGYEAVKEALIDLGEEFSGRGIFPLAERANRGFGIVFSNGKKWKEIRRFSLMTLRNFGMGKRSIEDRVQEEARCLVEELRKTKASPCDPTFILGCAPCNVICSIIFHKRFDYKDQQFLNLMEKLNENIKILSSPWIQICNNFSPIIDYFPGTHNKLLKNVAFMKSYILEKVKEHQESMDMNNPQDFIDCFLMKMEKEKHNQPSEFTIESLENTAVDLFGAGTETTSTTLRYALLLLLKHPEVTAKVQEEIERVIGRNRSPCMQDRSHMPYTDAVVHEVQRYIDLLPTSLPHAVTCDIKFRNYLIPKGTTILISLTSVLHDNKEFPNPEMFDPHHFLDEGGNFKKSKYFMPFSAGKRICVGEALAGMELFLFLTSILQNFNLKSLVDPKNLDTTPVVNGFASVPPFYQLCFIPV
Chain of Cytochrome P450 1A2 (Homo sapiens) (P05177 whole entry, looked up): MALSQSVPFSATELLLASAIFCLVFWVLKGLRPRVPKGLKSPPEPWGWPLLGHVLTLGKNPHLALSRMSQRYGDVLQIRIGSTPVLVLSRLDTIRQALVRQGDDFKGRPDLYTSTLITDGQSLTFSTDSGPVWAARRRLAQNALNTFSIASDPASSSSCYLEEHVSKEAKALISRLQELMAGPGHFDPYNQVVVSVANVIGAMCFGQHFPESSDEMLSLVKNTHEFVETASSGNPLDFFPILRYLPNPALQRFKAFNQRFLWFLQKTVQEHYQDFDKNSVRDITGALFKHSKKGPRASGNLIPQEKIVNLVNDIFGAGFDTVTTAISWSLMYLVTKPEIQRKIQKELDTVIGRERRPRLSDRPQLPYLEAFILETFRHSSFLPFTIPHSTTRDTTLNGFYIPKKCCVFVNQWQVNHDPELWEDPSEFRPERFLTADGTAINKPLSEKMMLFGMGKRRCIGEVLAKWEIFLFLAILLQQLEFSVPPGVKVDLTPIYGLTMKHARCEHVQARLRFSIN

Consider `O=C(Cc1ccccc1)OCCc1ccccc1`, for which the Potency entry in [1], in [2], in assay [3], in assay [4], in [5] and in assay [6] was “inactive” in each case. The Potency result in [7], in [8], in assay [9], in assay [10], in assay [11] and in [15] was “inactive” in each case. Further, in assay [16], the Potency entry is “inactive”. Further, the values for the Potency in assay [12], in assay [13] and in assay [14] were 2.52 µM (active), 20 µM (active) and 10 µM (active), respectively.

`CCC1(CC)C(=O)NC(=O)NC1=O`: the Potency entry in assay [1], in assay [2], in assay [3], in assay [4], in [5] and in [6] was “inactive” throughout. Besides, the Potency result in assay [19], in assay [7], in [8], in assay [9], in assay [10] and in [11] was “inactive” throughout. Further, the Potency result in assay [13], in [14], in assay [15] and in assay [16] was “inactive” in each case. Moreover, the max activation in assay [17] is 0.212% (inactive). In [18], the compound was classed as inactive.

Consider `COc1ccccc1N1CCNCC1`, for which the Potency entry in assay [1], in [2], in [3], in assay [4], in [5] and in assay [6] was “inactive” throughout. Further, the Potency result in [19], in assay [11], in [12], in [13], in [14] and in assay [15] was “inactive” throughout. Moreover, the Potency result in [16] is “inactive”. Besides, in assay [17], the max activation is -3.01% (inactive). Also, the compound was classed as inactive in assay [18].

For the compound `CCCC[N+](CCCC)(CCCC)CCCC`, the Potency entry in [1], in assay [2], in [3], in [4], in assay [5] and in assay [6] was “inactive” each time. The Potency result in assay [8], in assay [9], in [10], in [12], in assay [13] and in [14] was “inactive” each time. Further, the Potency entry in assay [16] is “inactive”. The results for the Potency in [7] and in assay [11] were 44.7 µM (active) and 8.9 nM (active), respectively.

`CCC(C)(C)c1ccc(O)c(C(C)(C)CC)c1`: the Potency was 30.6 µM (active) in assay [1]; 21.7 µM (active) in [2]; 48 µM (active) and 27.3 µM (active) in assay [3]; “inactive and 17.2 µM (active)” in assay [4]; 27 µM (active) and inactive in assay [6]; 35.2 µM (active) and 31.7 µM (active) in [11]. The Potency is 4.97 µM (active) and 1.78 µM (active) in [12]; 4.43 µM (active) and 5.64 µM (active) in [13]; 19.8 µM (active) and 31.7 µM (active) in assay [14]; 19.8 µM (active) and 25.2 µM (active) in assay [16]. Also, the Potency result in [5], in assay [7], in [8], in assay [9], in [10] and in [15] was “inactive” throughout.

For `CCCCCBr`, the Potency result in assay [1], in assay [2], in assay [3], in [4], in assay [5] and in assay [6] was “inactive” in each case. In addition, the Potency entry in [7], in assay [8], in assay [9], in [10], in [11] and in assay [12] was “inactive” throughout. The Potency entry in assay [13], in assay [14], in assay [15] and in [16] was “inactive” each time.

For `COC1CC(=C(c2cccs2)c2cccs2)C[N+](C)(C)C1` (centres undefined), the Potency result in assay [1], in assay [2], in assay [3], in assay [4], in assay [5] and in assay [6] was “inactive” each time. Moreover, the Potency result in assay [19], in assay [7], in assay [8], in [9], in assay [10] and in [12] was “inactive” throughout. Moreover, the Potency result in [13], in [14] and in assay [16] was “inactive” each time. Moreover, the max activation in [17] is -1.69% (inactive). Moreover, the call in [18] was inactive. Further, the Potency in [11] is 309 nM (active).

For the origin of these results see PubChem BioAssay (Tox21).
